Hits are enriched below; roughly 18% of the tested compounds scored in any of these assays.
DT40 TDP1 CPT: DT40-hTDP1 cell growth loss with CPT | 12% of 420,000 active | Potency, µM (series often up to 46.2 µM), for the others: at the top dose activity change, negative = growth inhibition, actives largely listed as inhibitors | chicken DT40 Tdp1-/-;hTDP1 cells + 20 nM CPT, ATP luminescence, 48 h; also: potency is read from the fitted curve at half-maximal effect; % is scaled to controls: 0 for no effect and ±100 for the full control effect; nearly all actives have a fitted effect of over 55% in size
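Chicken DT40 Tdp1-/- cells complemented with human TDP1, 400 cells/well, exposed to compounds plus 20 nM camptothecin for at least 48 h at 37 C; viability read as ATP content by CellTiter-Glo luminescence.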
TDP1 cell noCPT: qHTS for Inhibitors of human tyrosyl-DNA phosphodiesterase 1 (TDP1): qHTS in cells in absence of CPT; DT40 Tdp1-/- hTDP1 cells, no CPT, ATP luminescence, 48 h; Potency, µM (top dose mostly 46.2 µM), for the others: at the top dose activity change, negative = growth inhibition, hits mostly inhibitors; 15% of 420,000 active; also: potency is read from the fitted curve at half-maximal effect; % is scaled to controls: 0 for no effect and ±100 for the full control effect; nearly all actives have a fitted effect of over 55% in size
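Stably hTDP1-transfected Tdp1-null chicken DT40 cells were treated with library compounds minus camptothecin and grown for at least 48 hr at 37 °C, after which cellular ATP was quantified by luminescence.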
HepG2 viability: kills HepG2 cells in TGF-b inhibitor counter-screen; HepG2 CAGA-GFP viability, ATP luminescence, 18 h; 0.76% of 410,000 active; Potency, µM (titrated, usually from 46.1 µM), inactives show at the highest dose activity change, negative = cytotoxicity, hits mostly cytotoxic; also: potency is read from the fitted curve at half-maximal effect
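HepG2 CAGA-GFP cells (1000/well, DMEM with 1% FBS) received compound, then TGF-beta at 500 pg/mL final, and were incubated 18 hours at 37 degrees C. Viability was read by CellTiter-Glo luminescence. Media-only wells were set as complete cell-killing and DMSO as no toxicity.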
TDP1 block: blocks human tyrosyl-DNA phosphodiesterase 1 | Q9NUW8 | recombinant TDP1, AlphaScreen DNA substrate cleavage | Potency, µM (highest dose often 130 µM), without a hit: at the top dose activity change, negative = inhibition, usual class: inhibitors | 0.28% of 350,000 active; also: potency is read from the fitted curve at half-maximal effect; % is scaled to controls: 0 for no effect and ±100 for the full control effect; nearly all actives have a fitted effect of over 40% in size
Target sequence (Q9NUW8 whole entry, looked up): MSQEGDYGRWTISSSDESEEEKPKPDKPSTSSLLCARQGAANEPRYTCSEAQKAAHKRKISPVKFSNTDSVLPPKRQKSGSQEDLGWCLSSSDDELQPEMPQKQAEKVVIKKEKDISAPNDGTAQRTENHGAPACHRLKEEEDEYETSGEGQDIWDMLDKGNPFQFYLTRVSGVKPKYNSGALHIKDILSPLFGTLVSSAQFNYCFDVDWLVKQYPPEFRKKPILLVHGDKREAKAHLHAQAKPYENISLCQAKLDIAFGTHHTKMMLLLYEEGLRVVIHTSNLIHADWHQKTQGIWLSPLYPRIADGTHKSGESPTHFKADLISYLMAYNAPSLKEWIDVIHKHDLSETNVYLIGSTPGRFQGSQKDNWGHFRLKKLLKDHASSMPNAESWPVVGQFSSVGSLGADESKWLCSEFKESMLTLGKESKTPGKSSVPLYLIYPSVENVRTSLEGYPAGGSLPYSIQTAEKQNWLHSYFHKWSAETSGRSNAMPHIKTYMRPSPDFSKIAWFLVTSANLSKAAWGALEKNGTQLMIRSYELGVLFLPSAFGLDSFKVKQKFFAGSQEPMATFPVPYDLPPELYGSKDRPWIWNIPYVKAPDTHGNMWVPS
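Signal: AlphaScreen proximity between streptavidin donor and anti-FITC acceptor beads on intact substrate. Reaction: Tdp1 1 nM, substrate 15 nM final, 5 min RT after 15 min compound preincubation.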
TGFb inhibitor: inhibitors of TGF-b signaling. HepG2 CAGA-GFP TGF-b/SMAD3 reporter, GFP fluorescence, 18 h; TGF-beta stimulated, 500 pg/mL final. Potency, µM (doses to about 46.1 µM), for the others: at the highest dose activity, negative = inhibition, actives largely listed as inhibitors. 1.2% of 410,000 active. AID 588855; also: potency is read from the fitted curve at half-maximal effect; % is scaled to controls: 0 for no effect and ±100 for the full control effect; nearly all actives have a fitted effect of over 65% in size
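HEPG2 CAGA-GFP, 1000 cells/well; 2 h settle, 37 C; cpd via pin tool; TGF-b 500 pg/mL final; 18 h, 37 C; GFP imaging ex488/em500-530; %Activity normalised to -TGF-b and +DMSO controls; CRC fit, curve class.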
IL1B secr inh: inhibitors of inflammasome signaling (IL-1 beta secretion) | AID 743279 | 4.7% of 360,000 active | THP-1 LPS/ATP IL-1B secretion, AlphaLISA, 16 h; stronger effect = lower value | activity change, % at 57.5 µM; in the data active = activity change below about -50%; inconclusive = mostly about -30% to -49%; also: % is scaled to controls: 0 for no effect and ±100 for the full control effect
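Secreted IL-1B measured by AlphaLISA bead assay after 16 h compound exposure of THP-1 cells; compounds (final up to 57.5 uM) added 1 h before LPS (250 ng/mL) and ATP (1.25 mM) stimulation; lower signal means less secretion.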
Numbers without * were called inactive; ? = inconclusive; . = no result shown; [ ] = another dose, or the depositor's remark. Unless noted, calls follow the shape of the dose curve; as a rule, active = well fitted curve in the direction sought with a large enough effect; inconclusive = small, poorly fitted or top-dose-only effect, or another doubt; inactive = no such curve, though single readings can be large; an effect the other way counts as inactive or inconclusive.

SMILES	DT40 TDP1 CPT	TDP1 cell noCPT	HepG2 viability	TDP1 block	TGFb inhibitor	IL1B secr inh
Cc1ccc(C(NC(=O)C2CCN(CCCOc3ccccc3)CC2)c2ccccn2)cc1 (stereo not given)	?	?	-22%	.	-3%	?
O=C1Nc2ccccc2N(C(=O)c2ccc3ccccc3c2)C1c1nc2ccccc2[nH]1 (stereo not given)	10µM*	21µM*	.	.	.	-2
CN(C)CCCNC(=S)NCC(c1ccc(Cl)cc1Cl)c1c[nH]c2ccccc12 (stereo not given)	?	?	-159%	13%	?	-104*
O=C(C1CCCN(S(=O)(=O)c2ccc(Br)s2)C1)N1CCN(c2cccc(Cl)c2)CC1 (stereo not given)	16µM*	21µM*	-10%	-11%[12.3 µM]	-27%	.
CN(C)Cc1c[nH]c2nc[nH]c(=O)c12	-1%	0%	10%	.	9%	4
O=c1[nH]c(=O)n([C@H]2C[C@@H](O)[C@@H](CO)O2)cc1F	5µM*	1.6µM*	-37%	.	?	.
COc1ccccc1CCNC(=O)C(=O)NCC(c1cccs1)S(=O)(=O)c1ccc(C)cc1 (stereo not given)	15µM*	21µM*	-11%	-3%	-6%	.
C[C@H](CO)N1C[C@H](C)[C@@H](CN(C)Cc2ccncc2)Oc2c(NC(=O)Cc3ccccc3)cccc2C1=O	?	?	9%	2%	-8%	17
Cc1ccc(CNc2ncnc3cc(Cl)ccc23)cc1	26µM*	18µM*	-36%	.	?	1
COCCCN(C(=O)CCOc1ccccc1C)c1c(N)n(Cc2ccccc2)c(=O)[nH]c1=O	1%	-14%	-3%	0%	7%	-16
COc1cccc(N2CCN(c3ncnc4c3c(-c3ccccc3)cn4-c3cccc(C(F)(F)F)c3)CC2)c1	-15%	?	-24%	13%	?	.
CCC(C(=O)Nc1c(C)cccc1C)n1c(-c2ccc(-c3ccccc3)cc2)nc2ccccc21 (stereo not given)	15µM*	15µM*	.	.	.	-12
COc1cccc(CSc2nnc(C(F)(F)F)n2Cc2ccc(F)cc2)c1	?	?	2%	-8%	-2%	-11
CN1C(=O)CC(Sc2ccccc2C(=O)O)C1=O (stereo not given)	-23%	-6%	-2%	-10%	-7%	12
O=C(Nc1ccccc1)N1CC2(CCN(S(=O)(=O)c3ccccc3)CC2)C1	-4%	-15%	.	.	.	.
CC(=O)c1ccccc1NC(=O)CSc1nc2ccccc2c(=O)n1CCCN1CCOCC1	?	?	2%	3%	-11%	8
O=C(Nc1nc(-c2ccccn2)cs1)C1CC1	23µM*	18µM*	-29%	5%	0%	-1
COc1ccc(OCc2cc(C(=O)N3CCCC(CO)C3)no2)c2ccccc12 (stereo not given)	?	15µM*	-3%	8%	-28%	-12
Cc1ccc(Cn2c(CN3CCC(C(=O)NCCc4ccccc4)CC3)cc3ccccc32)cc1	23µM*	16µM*	-97%	11%	?	.
O=c1c2cn[nH]c2nc(SCc2cc(=O)n3cc(Br)ccc3n2)n1-c1ccc(Br)cc1	?	?	0%	5%	?	-51*
COc1ccc(C(=O)NC2CCCc3c2cnn3-c2cccc(C)c2C)o1 (stereo not given)	21µM*	23µM*	-21%	5%	-20%	0
CC(=O)NCCc1nc2cc(NS(=O)(=O)c3ccccc3)ccc2n1C	6%	6%	-1%	.	?	-10
COc1ccc(C(=O)CC2(O)C(=O)N(Cc3ccccc3)c3ccc(Br)cc32)cc1 (stereo not given)	?	?	-99%	.	?	.
Cc1cccc(CSc2ncc(CO)n2Cc2ccc(F)cc2)c1	21µM*	16µM*	-17%	10%	2%	.

Assay outcomes deposited in PubChem BioAssay by National Center for Advancing Translational Sciences (NCATS).
